Hit rate of the full screen: of about 220,000 compounds, about 5,700 (2.6%) were called active. A call without a number means that no potency is given here. Roughly 18% stayed inconclusive and do not appear here. The call rests on the fitted dose curve; in most records, active means well fitted inhibition curve with a large enough effect; inconclusive means small, poorly fitted or top-dose-only effect; inactive means no such curve, though single readings can be large or run the other way. Only a selection was taken, and actives are over-represented in it overall.
Potency means the concentration at half of the fitted maximal effect.

For the test, the target named is Lysine-specific demethylase 5B (Homo sapiens) (UniProt Q9UGL1). In words: Primary screen for KDM5B Histone Demethylases FDH-coupled qHTS. Further: nearly all actives have a fitted effect of over 70% in size. The note with it: FDH-coupled NADH fluorescence (FDH is formaldehyde dehydrogenase); series mostly up to 57.7 µM. From the text: Assay Submitter (PI): Qin Yan, Ph.D. (Yale University) and Xiaodong Cheng, Ph.D. (MD Anderson) This project was funded as part of the NCI NEXT Program and Chemical Biology Consortium (CBC) The histone demethylases, KDM5A and KDM5B catalyze the demethylation of lysine 4 on histone H3 (H3K4me3/2). They are overexpressed in a variety of cancers and have been implicated in cancer cell growth, metastasis, drug resistance, and tumor growth. KDM5A is amplified and overexpressed in breast and gastric cancer; and is translocated in leukemia. While KDM5B is highly expressed in human mammary tumors and breast cancer cell lines, but not in normal adult breast tissue. Moreover, knockdown of KDM5B leads to upregulation of tumor suppressor genes, including BRCA1. The goal of this project is to employ qHTS to identify selective small molecule inhibitors of KDM5A/B demethylase activity to better understand the role of KDM5 in cancer and to develop novel therapies. We employed an FDH-coupled assay previously reported by Sakurai et al. to monitor in vitro KDM5 demethylase activity. Compounds showing dose response inhibition are re-acquired, validated, and tested for non-specific interference with the formaldehyde dehydrogenase (FDH) counterscreen. True inhibitors are validated using an AlphaLisa secondary screen, which employs an H3K4(me2-1)-specific antibody to monitor demethylation of a biotin-tagged H3K4(me3) peptide substrate. Inhibitors are profiled against KDM4A and KDM6A AlphaLisa counterscreens to determine level of demethylase specificity; and against the TruHits counterscreen to eliminate non-specific inhibitory activity on the AlphaLISA detection method. Selective inhibitors identified from the primary and secondary screening are tested in cells using immunofluorescence to monitor global H3K4 tri-methylation as a measure of KDM5A/B inhibition. Early Translation Branch (ETB) National Center for Advancing Translational Sciences (NCATS), Rockville, MD National Institute of Health (NIH), Bethesda, Maryland [1] Sakurai, M et al. A miniaturized screen for inhibitors of Jumonji histone demethylases. Mol Biosyst. 2010 Feb;6(2):357-64. doi: 10.1039/b912993f. Epub 2009 Oct 8.
Chain of Lysine-specific demethylase 5B (Homo sapiens) (Q9UGL1 whole entry, looked up): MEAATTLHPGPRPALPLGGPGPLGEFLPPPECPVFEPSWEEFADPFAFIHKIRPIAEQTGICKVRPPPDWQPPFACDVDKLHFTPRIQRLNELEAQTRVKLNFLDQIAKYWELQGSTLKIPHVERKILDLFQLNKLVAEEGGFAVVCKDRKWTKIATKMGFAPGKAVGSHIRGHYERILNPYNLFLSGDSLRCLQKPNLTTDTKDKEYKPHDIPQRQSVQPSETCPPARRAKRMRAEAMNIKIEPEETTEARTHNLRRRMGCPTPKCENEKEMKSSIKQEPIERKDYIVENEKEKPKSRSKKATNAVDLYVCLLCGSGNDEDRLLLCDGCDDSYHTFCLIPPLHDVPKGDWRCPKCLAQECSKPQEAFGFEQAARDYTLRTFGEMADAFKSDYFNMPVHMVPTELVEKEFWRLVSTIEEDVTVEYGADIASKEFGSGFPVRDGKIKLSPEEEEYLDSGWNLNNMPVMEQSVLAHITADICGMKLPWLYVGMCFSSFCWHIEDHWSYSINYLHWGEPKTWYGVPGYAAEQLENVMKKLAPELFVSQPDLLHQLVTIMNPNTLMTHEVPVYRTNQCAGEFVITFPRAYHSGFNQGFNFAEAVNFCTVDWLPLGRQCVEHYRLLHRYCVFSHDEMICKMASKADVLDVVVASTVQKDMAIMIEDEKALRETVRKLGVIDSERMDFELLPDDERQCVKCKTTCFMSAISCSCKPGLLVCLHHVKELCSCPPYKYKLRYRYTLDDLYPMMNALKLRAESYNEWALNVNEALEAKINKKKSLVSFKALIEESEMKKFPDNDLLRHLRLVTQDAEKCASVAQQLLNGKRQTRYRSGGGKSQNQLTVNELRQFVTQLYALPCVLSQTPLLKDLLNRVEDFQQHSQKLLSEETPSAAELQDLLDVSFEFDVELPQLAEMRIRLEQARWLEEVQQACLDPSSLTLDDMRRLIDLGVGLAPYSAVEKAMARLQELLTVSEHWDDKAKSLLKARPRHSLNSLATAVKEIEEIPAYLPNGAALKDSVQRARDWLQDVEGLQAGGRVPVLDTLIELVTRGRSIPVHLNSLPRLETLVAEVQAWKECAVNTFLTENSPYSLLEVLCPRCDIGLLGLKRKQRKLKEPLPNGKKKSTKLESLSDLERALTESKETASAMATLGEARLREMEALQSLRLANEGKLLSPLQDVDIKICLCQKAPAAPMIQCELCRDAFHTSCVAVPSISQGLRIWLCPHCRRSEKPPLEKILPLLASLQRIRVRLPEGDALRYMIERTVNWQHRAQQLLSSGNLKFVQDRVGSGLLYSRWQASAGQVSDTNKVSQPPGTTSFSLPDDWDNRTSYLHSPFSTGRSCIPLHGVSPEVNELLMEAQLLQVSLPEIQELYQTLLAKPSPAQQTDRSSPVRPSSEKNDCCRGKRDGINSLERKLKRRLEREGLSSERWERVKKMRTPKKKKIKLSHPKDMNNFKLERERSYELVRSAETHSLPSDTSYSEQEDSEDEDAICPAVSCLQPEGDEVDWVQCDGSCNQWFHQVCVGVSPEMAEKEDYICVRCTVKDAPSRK
Materials: 1536-well Black, solid bottom, medium binding assay plate is purchased from Greiner Bio-one. The enzymes (KDM5B) and substrate (H3K4me3/2) are provided by the principal investigators. The buffer for this assay is composed of 50mM HEPES at pH 7.5 with 0.01% Tween-20. FDH coupled Demethylase qHTS protocol: Three microliter enzyme mix (buffer + 200nM KDM5BDeltaAP final concentration) is dispensed into the assay plate using the BioRAPTR Flying Reagent Dispenser (FRD; […]). Compound (at various final concentration) and control solution is pin transferred to the assay plate using the Kalypsys 1536-pin tool apparatus. The assay plate is incubated for 10 min at room temperature followed by addition of 1uL substrate mix (buffer + 100uM ascorbic acid, 50uM ferrous ammonium sulfate, 12.5uM H3K4Me3, 25uM a-ketoglutarate, 0.25 mM NAD+, 0.25 U/mL formaldehyde dehydrogenase using the FRD yielding a total reaction volume of 4 uL. Initial fluorescence (Read1) is detected using the PerkinElmer ViewLux plate reader equipped with 340 nm excitation and 450 nm emission filters. The final fluorescence (Read2) signal is obtained after 30 min of room temperature incubation. Delta RFU is calculated (Read2 - Read1) and is used to generated dose response curves.
In general terms: qHTS replaces the single test concentration by a dilution series.
Take `CC(C)NC(=O)C1CCc2nnc(CNC(=O)c3ccc(Cl)cc3Cl)n21` (stereo unspecified): the Potency result was “inactive”.

As to `COC[C@]1(O)CCN(C(=O)c2ccccc2C(F)(F)F)CC1(C)C`, the Potency result is “inactive”.

With `Cc1nn(-c2nc3c(c(=O)n(CCN4CCCCC4)c(=O)n3C)n2C)c(C)c1C`, the Potency result was “inactive”.

Regarding `CCOc1ccc(C2C(C#N)=C(N)N(N(C)C)C3=C2C(=O)CCC3)cc1` (stereo unspecified), the Potency entry is “inactive”.

Consider `CCn1c(=O)c2ccccc2n(CC(=O)Nc2ccccc2C(F)(F)F)c1=O`, for which the Potency entry was “inactive”.

For the compound `COc1ccc2nc(C)c(C(=O)N(C)CC3COc4ccccc4O3)cc2c1` (stereo unspecified), the Potency entry was “inactive”.

For the compound `COc1ccc(OC)c(NC(=O)c2cc3n(n2)CC(c2ccc(Cl)cc2)OC3)c1` (stereo unspecified), the Potency is 25.1 µM (active).

`COc1cccc(-c2ncc3c(n2)OCCN(Cc2ccc(F)cc2F)C3=O)c1OC`: the Potency entry is “inactive”.

Take `COCCn1c(C(=O)NCc2ccncc2)nc2ccccc2c1=O`: the Potency entry is “inactive”.

With `O=C(/C=C/c1ccccc1)Nc1cccc2c1CCCC2`, the Potency entry is “inactive”.

For the compound `CCCN1C(=O)NC(CC(=O)N2CCC(O)(c3ccc(C)cn3)CC2)C1=O` (stereo unspecified), the Potency result is “inactive”.

Regarding `O=C(c1ccc(F)cc1)N1CCN(c2cc(-c3ccc(F)cc3)[nH]n2)CC1`, the Potency result is “inactive”.

As to `CC1(C(=O)NCc2ccc3c(c2)OCO3)CCc2cnc(NCc3ccccc3)nc21` (stereo unspecified), the Potency was 25.1 µM (active).

`O=C1c2ccccc2NC(c2cnc3ccccc3n2)N1c1ccc(Cl)cc1` (stereo unspecified): the Potency result is “inactive”.

On to `Cc1ccc(NC(=O)N2CCC(OC3CCN(S(C)(=O)=O)CC3)CC2)cc1F`, for which the Potency entry was “inactive”.

For `Cc1csc(SCc2cc(Cl)c3c(c2)OCCO3)n1`, the Potency entry was “inactive”.

`COc1ccc(-c2cc3c(=O)n(CCNC(=O)c4ccc(OC)cc4OC)ccn3n2)cc1`: the Potency was 35.5 µM (active).

As for `NC(N)=N/N=C/c1ccc([N+](=O)[O-])cc1`, the Potency result is “inactive”.

Regarding `CC1(C)Cc2c(sc3c2c(=O)n(CCO)c(=O)n3CCc2ccccc2)CO1`, the Potency result was “inactive”.

As for `c1cc(N2CCOCC2)ccc1-c1cc(-c2cn[nH]c2)c2cncn2c1`, the Potency is 28.2 µM (active).

As to `N#CC1CCN(C(=O)c2nc(-c3ccc(Cl)cc3)c3ccccn23)CC1`, the Potency was 25.1 µM (active).

Turning to `COc1cc(F)ccc1-c1ccc(COc2ccc3c(cnn3CCC(=O)O)c2)cc1`, the Potency entry was “inactive”.

For `O=C(C1NCCc2[nH]cnc21)N1CCc2nnc(-c3ccccc3)n2CC1` (stereo unspecified), the Potency result was “inactive”.

As for `COc1ccc2c(c1)OCC(C(=O)N1CCCN(c3ncccn3)CC1)C2` (stereo unspecified), the Potency is 25.1 µM (active).

On to `CSc1ccccc1N=Cc1ccc(Cl)c(Cl)c1`, for which the Potency entry is “inactive”.

For `CN(CC(=O)NCCN1CCOCC1)S(=O)(=O)c1ccc(F)cc1`, the Potency entry was “inactive”.

Turning to `CC(Sc1ncnc2nc[nH]c12)C(=O)NCc1ccc(Cl)c(Cl)c1` (stereo unspecified), the Potency entry is “inactive”.

On to `CC(C)NC(=O)NC(=O)CSc1nc(-c2ccco2)nc2ccccc12`, for which the Potency result is “inactive”.

On to `Brc1ccc(/C=N/N=C/c2ccc(Br)s2)s1`, for which the Potency result was “inactive”.

On to `CC#CC(=O)N1CCCC(C(=O)Nc2cccc(-c3cccc(C)c3)c2)C1` (stereo unspecified), for which the Potency result was “inactive”.

As for `Cc1cc(C)n(CC(=O)N2CCC3(CC2)NCCc2c3[nH]c3ccccc23)n1`, the Potency entry is “inactive”.

With `CCOC(=O)c1oc2cc(OC(C)=O)ccc2c(=O)c1-c1ccc(OC)cc1`, the Potency result was “inactive”.

In the case of `CC(=O)N1CCN(c2ccc3nnc(-c4ccc(C)cn4)n3n2)CC1`, the Potency result is “inactive”.

Take `CC(=O)N1CCN(c2cc(-c3noc([C@@H]4CCCN4Cc4ccccc4)n3)ccn2)CC1`: the Potency was 35.5 µM (active).

Regarding `O=S(=O)(Oc1ccccc1C(=S)N1CCOCC1)c1ccc(Cl)cc1`, the Potency entry is “inactive”.

Regarding `Oc1ccc(-c2nc(-c3ccccc3F)cs2)cc1`, the Potency result was “inactive”.

As for `CN(Cc1ccc(F)cc1)C(=O)Cn1nc(C(=O)O)c2ccccc2c1=O`, the Potency result was “inactive”.

For `COc1cccc(CN2Cc3nc(-c4cc(F)cc(F)c4)ccc3OCC2=O)c1`, the Potency result was “inactive”.

With `CC(NC(=O)CNC(=O)c1ccc(N2CCCC2=O)cc1)c1ccccc1Br` (stereo unspecified), the Potency result was “inactive”.

Turning to `Cc1c(C)[n+](=O)c2ccccc2n1[O-]`, the Potency result is “inactive”.

For the compound `COc1cccc(-c2nc(COc3ccccc3C#N)cs2)c1`, the Potency entry was “inactive”.

For the compound `Cc1n[nH]c(C)c1CCC(=O)N[C@@H]1CN(S(C)(=O)=O)C[C@H]1CN(C)C`, the Potency result is “inactive”.

Take `Cc1cc(C(=O)NCCc2ccc(Cl)cc2)n(-c2ccccc2)n1`: the Potency entry was “inactive”.

In the case of `C=C(Br)CN1CCCC1`, the Potency entry is “inactive”.

With `Cc1cn2nc(C(=O)Nc3ccc(F)cc3F)cc2c(N(C)Cc2ccccc2)n1`, the Potency entry was “inactive”.

Consider `COc1ccccc1CNC(=O)c1nn(C)c(=O)c2ccccc12`, for which the Potency entry is “inactive”.

In the case of `O=C(CSc1nc(-c2cccc(F)c2)[nH]c1-c1ccccc1)Nc1ccc2c(c1)OCO2`, the Potency entry was “inactive”.

With `Cn1cnnc1C1CCCN(S(=O)(=O)N2CCCCC2)C1` (stereo unspecified), the Potency result was “inactive”.

Turning to `CCCc1nnc2sc(-c3ccc4c(c3)OCCO4)nn12`, the Potency result is “inactive”.

In the case of `CCOc1ccccc1C(=O)N[C@@H]1CN(c2ncccn2)C[C@H]1CO`, the Potency was 22.4 µM (active).

For the compound `COC(=O)c1ccc(COc2c(Cl)cccc2Cl)cc1`, the Potency result is “inactive”.

For the origin of these results see PubChem BioAssay AID1347165 (National Center for Advancing Translational Sciences (NCATS), 2019).
